Reference: PubChem BioAssay (NCI)
The panel holds about 79,000 compounds, 15% with a hit somewhere; the sample as a whole holds those more often. No stated cut-off is given here; in the data, active means growth inhibition above about 70%; inactive means the rest.

Experiments:
[1] = NCI Yeast Anticancer Drug Screen. Data for the rad50 strain (AID 155);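 further: 0% = growth of vehicle-only cultures of the same strain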; conditions: S. cerevisiae rad50 strain growth inhibition; at 50.0 µM; hits give high values
Outline: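 Inhibition values express reduced yeast growth in compound-treated cultures relative to vehicle-treated controls.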

[2] = NCI Yeast Anticancer Drug Screen. Data for the mec2-1 strain (AID 157); conditions: S. cerevisiae mec2-1 strain, at 50.0 µM, hits give high values
Outline: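 Compounds were applied to mec2-1 yeast cells. Their growth was then compared with that of vehicle-treated cultures to give growth inhibition.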

[3] = NCI Yeast Anticancer Drug Screen. Data for the sgs1 mgt1 strain (AID 161);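 further: 0% = growth of cultures given vehicle only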; conditions: S. cerevisiae sgs1 mgt1 strain, at 50.0 µM, hits give high values
Outline: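 Yeast cells carrying a defined DNA-repair defect were exposed to test compounds. Growth inhibition was measured relative to vehicle-treated controls.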

[4] = NCI Yeast Anticancer Drug Screen. Data for the cln2 rad14 strain (AID 165);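 further: 0% = growth equal to vehicle treated cultures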; conditions: S. cerevisiae cln2 rad14 strain, at 50.0 µM, hits give high values
Outline: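 Strain: cln2 rad14 yeast, altered in cell cycle control and DNA damage repair. Read-out: growth inhibition vs vehicle.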

[5] = NCI Yeast Anticancer Drug Screen. Data for the bub3 strain (AID 167); conditions: S. cerevisiae bub3 mutant strain, at 50.0 µM, hits give high values
Outline: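 Steps: expose the mutant yeast strain to compound; grow alongside vehicle-treated cultures; measure growth; express inhibition against the vehicle cultures.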

[6] = NCI Yeast Anticancer Drug Screen. Data for the mlh1 rad18 strain (AID 175); conditions: S. cerevisiae mlh1 rad18 strain growth inhibition; at 50.0 µM; hits give high values
Outline: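 A repair-deficient yeast strain is exposed to test compound, and growth is scored relative to vehicle-treated controls.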

Measured: growth inhibition

COC1CC(NC(C)=O)C(OC(=O)c2ccccc2)C(CBr)O1 (stereo unspecified)
inactive: [1] 17.6% | [2] 1.4% | [3] 2.45% | [4] 15.2% | [5] -1.8% | [6] 19.6%

C=COC(=O)N1CCCCC1
inactive: [1] -5.75% | [2] 15.8% | [3] 0.5% | [4] -13.7% | [5] -30.1% | [6] 27.4%

CC(=O)OC1CC(=O)OC(C)(C)C2CC(=O)C3(C)C(CCC4(C)C(c5ccoc5)OC(=O)C5OC543)C12C (stereo unspecified)
inactive: [1] 20.5% | [2] -18.3% | [3] 11.1% | [4] 2.85% | [5] -6.55% | [6] 21.1%

O=C(O)c1cc(=O)c2ccccc2[nH]1
inactive: [1] 4.45% | [2] 8.4% | [3] 1.35% | [4] 6.5% | [5] 8.2% | [6] 17.9%

O=C(Nc1ccc(S(=O)(=O)Nc2nccs2)cc1)c1cccnc1Nc1cccc(Cl)c1
inactive: [1] 36.6% | [2] 8.5% | [3] 22.2% | [4] 1.15% | [5] 13.4% | [6] 61.2%

O=C(c1nc2ccc(Cl)cc2[nH]c1=O)C(O)c1ccccc1 (stereo unspecified)
inactive: [1] 47.5% | [2] 6.95% | [3] 39.4% | [4] 42.9% | [5] 28.9% | [6] 41.8%

C1=NN=C2C=C3CCc4ccccc4C3CC12 (stereo unspecified)
inactive: [1] 7.45% | [2] 7.25% | [3] -1.2% | [4] -16.9% | [5] -15.9% | [6] 18.6%

COc1ccccc1NC(=O)N(C)Cc1ccc(Cl)cc1
inactive: [1] 11.3% | [2] 18.6% | [3] 18.9% | [4] 3.75% | [5] 47.1% | [6] 33.1%

Cc1cc(C)[n+](C)c2cc3ccccc3cc12
inactive: [1] 26.4% | [2] -20.2% | [3] 20.9% | [4] 44.2% | [5] -8.55% | [6] -28.5%

COCn1cnc2c(ccn2C2OC(CO)C(O)C2O)c1=O (stereo unspecified)
inactive: [1] -25.4% | [2] 0% | [3] -8.9% | [4] -2.1% | [5] 4% | [6] 4.55%

Nc1cccc(S(=O)(=O)Nc2ccccc2)c1
inactive: [1] 19.6% | [2] 25.6% | [3] 1.55% | [4] -6.6% | [5] 0.65% | [6] 10%

Nc1nc(SCCc2ccccc2)nc2nc3c(c(-c4ccccc4)c12)CCCC3
inactive: [1] -23.3% | [2] -10.6% | [3] -3.2% | [4] 2.35% | [5] 0.05% | [6] 5.1%

CCOc1ccc(NC(=O)CCCCCCCCC(=O)Nc2ccc(OCC)cc2)cc1
inactive: [1] 6.8% | [2] 3.2% | [3] -11.8% | [4] -1.9% | [5] -4.8% | [6] 19.8%

Cc1cc(-c2cccc3ccccc23)c(C#N)c(=S)n1C1OC(CO)C(O)C(O)C1O (stereo unspecified)
inactive: [1] 14.1% | [2] 4.4% | [3] 47.4% | [4] 9.5% | [5] 15.8% | [6] 33.6%

CCn1cc(C(=O)CCP(=O)(OC)OC)c2ccccc21
inactive: [1] 7.5% | [2] -22.2% | [3] 3.6% | [4] -12.8% | [5] 5.15% | [6] -0.25%

FC(F)(F)C(c1ccc(Cl)cc1)c1ccc(Cl)cc1
inactive: [1] 42.6% | [2] 28.8% | [3] 40.6% | [4] 34.5% | [5] 5.95% | [6] 30.6%

Cc1c2ccccc2nc(CS(=O)(=O)c2ccccc2)[n+]1[O-]
inactive: [1] -26.1% | [2] -13.2% | [3] -4.95% | [4] -60.5% | [5] -16.4% | [6] -6.1%

CCCCOC(=O)NC(=O)c1cc2cc(Br)cc(Br)c2oc1=O
inactive: [1] -2% | [2] 25.8% | [3] 0.3% | [4] -7.05% | [5] -1.2% | [6] -17.2%

COC(=O)c1ccc(F)cc1
inactive: [1] -53.9% | [2] -25.9% | [3] -25.5% | [4] -1.45% | [5] -51.6% | [6] -46.3%

CC(CCOCC1CO1)OCC1CO1 (stereo unspecified)
inactive: [1] 13.8% | [2] -17.4% | [3] 3.85% | [4] 14.8% | [5] -17.5% | [6] 22.6%

O=C(/C(=C(/[O-])C(F)(F)F)[n+]1ccc2ccccc2c1)C(F)(F)F
inactive: [1] -16.4% | [2] -2.4% | [3] -5.3% | [4] -40.1% | [5] -28.6% | [6] -0.4%

O=C1OC(=O)C(Cl)=C1Cl
inactive: [1] 16.6% | [2] -10.5% | [3] 28.8% | [4] 10.7% | [5] 9.4% | [6] 22.3%

CCOC(=O)N1C2CC=CCC1C1(c3ccccc3)OC2(c2ccccc2)c2ccccc21
inactive: [1] -16.7% | [2] -3.95% | [3] -4.6% | [4] 5.05% | [5] -1.05% | [6] -24.1%

CC(=O)Oc1ccc(CCNC(c2ccccc2)c2ccccc2)cc1OC(C)=O
inactive: [1] 44% | [2] 13.2% | [3] 42.5% | [4] -7.6% | [5] -17.4% | [6] 38.3%

CC(C)C(C(=O)O)C(=O)O
inactive: [1] 3.55% | [2] 10.5% | [3] 4.75% | [4] 1.25% | [5] 3.9% | [6] 19.1%

Nc1nc(-c2ccccc2)ns1
inactive: [1] 4.9% | [2] -44.1% | [3] 1.4% | [4] 8.4% | [5] -17.8% | [6] -2.3%

CC(C)c1ccc(C(C)C)c(Cl)c1
inactive: [1] 43.7% | [2] 13.9% | [3] 16.4% | [4] 7.95% | [5] -12.6% | [6] 12.5%

O=C(c1ccccc1)C(N=Nc1ccccc1)(c1ccccc1)c1ccccc1
inactive: [1] 4.15% | [2] -6% | [3] -1.8% | [4] -7.05% | [5] -0.85% | [6] 21.6%

COC(=O)/C(=N\NC(C)(C)C)C(C(=O)OC)C(=O)C(=O)Nc1cc(Cl)ccc1Cl (stereo unspecified)
inactive: [1] 6.7% | [2] -0.25% | [3] -1.65% | [4] 1% | [5] -24.6% | [6] 8.55%

O=C(CCCCC(=O)Nc1ccc2[nH]c3ccccc3c(=O)c2c1)Nc1ccc2[nH]c3ccccc3c(=O)c2c1
inactive: [1] 0.35% | [2] 0.25% | [3] -3.1% | [4] -2.5% | [5] -3.45% | [6] 7.75%

CCOC(=O)c1cc2c(cn1)[nH]c1cccc(N)c12
inactive: [1] -10.3% | [2] -39.5% | [3] 7.05% | [4] 5.85% | [5] -3.5% | [6] -9.55%

CS/C(N)=N\C(=O)N(C)C
inactive: [1] 2.75% | [2] -14.5% | [3] -4.45% | [4] -20.6% | [5] -8.55% | [6] 3.65%

CC(=O)OCC(C)(C)COC(C)=O
inactive: [1] 2.6% | [2] 1.65% | [3] -11.6% | [4] -7.9% | [5] -5.25% | [6] -11.2%

N#CC1=C(N2CCCC2)NC(=O)CC1=O
inactive: [1] 0% | [2] -4.4% | [3] -0.6% | [4] 35.6% | [5] 7.2% | [6] 1.4%

CN1CN(C)C(c2ccncc2)=C1c1ccncc1
inactive: [1] -36% | [2] -47.5% | [3] -29.9% | [4] -0.5% | [5] -58.3% | [6] -19.5%

O=[N+]([O-])c1ccc2nc(C(F)(F)F)cc(Cl)c2c1
inactive: [1] 7.35% | [2] 5.3% | [3] 2% | [4] -66.9% | [5] -1.1% | [6] -9.75%

N#CCCCCN1CCCC1
inactive: [1] 32.2% | [2] -8.7% | [3] 3.4% | [4] 12.7% | [5] 10.1% | [6] 9.05%

Cc1ccc(S(=O)CC(Cl)c2ccccc2)cc1 (stereo unspecified)
inactive: [1] -26.6% | [2] 4.2% | [3] 13.2% | [4] 56% | [5] 14.3% | [6] 21.1%

N#C/C(=C\c1cc(Br)c(O)c(Br)c1)c1ccccn1
inactive: [1] 50.5% | [2] 50.1% | [3] 24.4% | [4] 2.55% | [5] -3.35% | [6] 52.6%

O=c1c(F)cn2c(=O)n1CCCCCCCn1c(=O)c(F)cn(c1=O)CCCCCCC2
inactive: [1] 1.3% | [2] -24.4% | [3] 1.65% | [4] 0.7% | [5] -13.4% | [6] 1.55%

COCCCNC(=O)C1=CCCN(C)C1
inactive: [1] 6% | [2] -3.45% | [3] -3.55% | [4] -2.45% | [5] -1.55% | [6] -3.3%
